Bioassay records as filed in PubChem.
SKKanGAS inh = inhibitors of SKKanGAS S. pyogenes growth in kanamycin (SK-promoter or general growth effect). inhibition, % at 7.5 µM. BacTiter-Glo, 6 h. 300,000 tested, 1.3% active;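 active = mean replicate score, as percent of positive control median, at least 50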;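 note: strain carries kanamycin resistance gene driven by streptokinase promoter and grows in 40 µg/ml kanamycin; loss of luminescence reflects streptokinase promoter inhibition or plain growth inhibition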
tim23-1 inh = growth inhibitors of tim23-1 mutant yeast. S. cerevisiae tim23-1 growth, BacTiter-Glo luminescence, 24 h. inhibition, % at 20 µM. 330,000 tested, 1.3% active. AID 463212;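 active = growth inhibition of the mutant yeast at or above 50%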;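 note: temperature-sensitive mutant grown at 25 °C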
TIM10 inh = growth inhibitors of TIM10 yeast strain; AID 463195; inhibition, % at 10 µM; 330,000 tested, 1.4% active; S. cerevisiae TIM10 strain growth, BacTiter-Glo luminescence, 24 h;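 active = inhibition of 40% or more at the single tested concentration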;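 note: wild-type TIM10 isogenic control strain grown at permissive 25 °C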
tim10-1 inh = inhibits growth of tim10-1 mutant yeast. S. cerevisiae tim10-1 ts strain growth, BacTiter-Glo, 24 h. inhibition, % at 20 µM. AID 463190. 330,000 tested, 2.2% active;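 active = inhibition of at least 40%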;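 note: mutant grown at 25 °C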
PfHsp90 yeast 2 = growth inhibition of yeast expressing Plasmodium Hsp90; 310,000 tested, 0.32% active; inhibition, % at 9.4 µM; S. cerevisiae expressing PfHsp90, BacTiter-Glo ATP, 48 h; yeast lacking PDR1 and PDR3 efflux regulators;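 active = every replicate shows inhibition above about 80%, whatever the replicate mean, limit read from the data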
Hits are given with their value. An excerpt weighted towards active compounds, which were near 4.4% of everything screened.

Results for N/C(=N\OC(=O)c1cccc2ccccc12)c1cccc([N+](=O)[O-])c1 ?
SKKanGAS inh: inactive; tim23-1 inh: inactive; TIM10 inh: inactive; tim10-1 inh: inactive; PfHsp90 yeast 2: inactive

What do the screens show for `COc1ccc(C(=O)NNC(=S)NC(=O)c2cc(-c3ccccc3)nc3ccccc23)cc1`?
SKKanGAS inh: 107; tim23-1 inh: inactive; TIM10 inh: inactive; tim10-1 inh: inactive; PfHsp90 yeast 2: inactive

What do the screens show for `CC(C)(C)[C@H]1CCC(=O)N([C@H](CSc2ccccc2)Cc2ccccc2)CC1`?
SKKanGAS inh: 63; tim23-1 inh: inactive; TIM10 inh: inactive; tim10-1 inh: inactive

How did COc1ccc(C(=O)NC(=S)NNC(=O)c2ccccc2O)cc1 do in these assays?
SKKanGAS inh: 102; tim23-1 inh: inactive; TIM10 inh: inactive; tim10-1 inh: inactive; PfHsp90 yeast 2: inactive

What do the screens show for `O=C(CNc1cccc2ccccc12)N/N=C/c1ccc([N+](=O)[O-])o1`?
SKKanGAS inh: 131; tim23-1 inh: inactive; TIM10 inh: inactive; tim10-1 inh: inactive; PfHsp90 yeast 2: inactive

How did O=C(Nc1cc(Cl)cc(Cl)c1)c1cnn2cccnc12 do in these assays?
SKKanGAS inh: inactive; tim23-1 inh: inactive; TIM10 inh: inactive; tim10-1 inh: inactive; PfHsp90 yeast 2: inactive

What do the screens show for `O=C(OCc1csc(-c2ccccc2)n1)c1ccccc1O`?
SKKanGAS inh: 50; tim23-1 inh: inactive; TIM10 inh: inactive; tim10-1 inh: inactive; PfHsp90 yeast 2: inactive

How did CCOC(=O)C1CCN(C(=O)c2cc3c(ccc4ccccc43)o2)CC1 do in these assays?
SKKanGAS inh: inactive; tim23-1 inh: inactive; TIM10 inh: inactive; tim10-1 inh: inactive; PfHsp90 yeast 2: inactive

Results for CCCCCCCN1C(Nc2ccccc2)=NC[C@@H]1C ?
tim23-1 inh: inactive; TIM10 inh: inactive; tim10-1 inh: inactive; PfHsp90 yeast 2: inactive

Results for CC(C)(C)OC(=O)C[C@@H]1C/C=C\C[C@@H](CC(=O)N[C@H](CO)Cc2ccccc2)C(=O)N2CCC[C@H]2COC1=O ?
tim23-1 inh: inactive; TIM10 inh: inactive; tim10-1 inh: inactive; PfHsp90 yeast 2: inactive

What do the screens show for `O=C(O)CN=CC1=C(O)CC(c2ccccc2)CC1=O` (centres undefined)?
SKKanGAS inh: inactive; tim23-1 inh: inactive; TIM10 inh: inactive; tim10-1 inh: inactive; PfHsp90 yeast 2: inactive

How did CC(C)c1c(C(=O)N/N=C/c2cccc(OCc3ccccc3)c2)nnn1-c1nonc1N do in these assays?
SKKanGAS inh: 81; tim23-1 inh: inactive; TIM10 inh: inactive; tim10-1 inh: inactive; PfHsp90 yeast 2: inactive

Results for Cc1ccc(C(=O)NC(=S)NNC(=O)COc2ccc([N+](=O)[O-])cc2)cc1 ?
SKKanGAS inh: 82; tim23-1 inh: inactive; TIM10 inh: inactive; tim10-1 inh: inactive; PfHsp90 yeast 2: inactive

How did CCCCn1c(-c2ccco2)nc2oc3ccccc3c(=O)c2c1=O do in these assays?
SKKanGAS inh: 50; tim23-1 inh: inactive; TIM10 inh: inactive; tim10-1 inh: inactive; PfHsp90 yeast 2: inactive

Results for Cc1csc2nc(CSc3nc4ccccc4o3)c(Br)n12 ?
SKKanGAS inh: 60; tim23-1 inh: inactive; TIM10 inh: inactive; tim10-1 inh: inactive; PfHsp90 yeast 2: inactive

Results for O=C(CN1C(=O)COc2ccc(S(=O)(=O)N3CCCCC3)cc21)NCc1ccc(F)cc1 ?
SKKanGAS inh: 103; tim23-1 inh: inactive; TIM10 inh: inactive; tim10-1 inh: inactive; PfHsp90 yeast 2: inactive

How did Cc1nnc(-c2cccc(Br)c2)c2cn(-c3ccc(Br)cc3)nc12 do in these assays?
SKKanGAS inh: 56; tim23-1 inh: inactive; TIM10 inh: inactive; tim10-1 inh: inactive; PfHsp90 yeast 2: inactive

How did O=C1C2C3C=CC(C4CC34)C2C(=O)N1/N=C/c1ccc(-c2ccc([N+](=O)[O-])cc2)o1 (centres undefined) do in these assays?
tim23-1 inh: inactive; TIM10 inh: inactive; tim10-1 inh: inactive; PfHsp90 yeast 2: inactive

How did COc1ccc(C)cc1NC(=O)C1CCCCN1S(=O)(=O)c1ccccc1 (centres undefined) do in these assays?
tim23-1 inh: inactive; TIM10 inh: inactive; tim10-1 inh: inactive; PfHsp90 yeast 2: inactive

Results for O=C(Nc1ccccc1)C(=O)Nc1ccc2c(c1)N(C(=O)C1CC1)CCC2 ?
SKKanGAS inh: 55; tim23-1 inh: inactive; TIM10 inh: inactive; tim10-1 inh: inactive
